High-throughput results deposited in PubChem BioAssay by National Center for Advancing Translational Sciences (NCATS).
Coupling enz: qHTS Assay for Inhibitors of Fructose-1,6-bisphosphate Aldolase from Giardia Lamblia: Coupling assay counterscreen; coupling enzyme system counterscreen, AmpLite Red fluorescence; activity change, negative = inhibition, % at 58.2 µM, hits read low; actives 0.67% (n = 290,000); in the data active means activity change below about -30%
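Final compound at 57.5 uM, incubated 10 min at RT with coupling enzyme reagent (glyceraldehyde-3-phosphate), then 20 min with substrate and AmpLite Red detection. Fluorescence read at 525/598 nm; tests interference with the coupling assay, not aldolase inhibition.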
GoLoco inh red: qHTS Assay for Inhibitors of RGS12 GoLoco Motif Activity (Red Fluorophore) | Guanine nucleotide-binding protein G(i) subunit alpha-1 (Homo sapiens), P63096 | Gai1:RGS12 GoLoco peptide FP, rhodamine, 10 min | Potency, µM (titrated, usually from 61.6 µM), without a hit: top-dose activity, negative = inhibition, usual class: inhibitors | actives 0.44% (n = 230,000) | AID 880, 2007; active means well fitted inhibition curve with a large enough effect, not every such curve was filed as active; inactive means no such curve, though single readings can be large or run the other way; further: potency means the concentration at half of the fitted maximal effect; nearly all actives have a fitted effect of over 30% in size
Target sequence (P63096 whole entry, looked up): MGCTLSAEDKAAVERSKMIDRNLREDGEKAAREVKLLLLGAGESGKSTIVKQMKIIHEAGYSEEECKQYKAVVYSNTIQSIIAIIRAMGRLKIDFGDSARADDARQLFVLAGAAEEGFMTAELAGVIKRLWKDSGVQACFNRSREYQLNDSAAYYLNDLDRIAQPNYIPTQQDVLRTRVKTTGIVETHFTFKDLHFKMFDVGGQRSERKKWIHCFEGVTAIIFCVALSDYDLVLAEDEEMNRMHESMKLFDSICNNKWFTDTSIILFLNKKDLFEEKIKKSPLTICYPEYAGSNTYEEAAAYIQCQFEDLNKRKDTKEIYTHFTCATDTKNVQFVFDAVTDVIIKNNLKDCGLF
Sfp PPTase inh: qHTS Assay for Inhibitors of Bacillus subtilis Sfp phosphopantetheinyl transferase (PPTase). 4'-phosphopantetheinyl transferase ffp (Bacillus subtilis), Q9F4F7. Biochemical Sfp PPTase activity, qHTS. Potency, µM, inactives show largest response in the series, negative = inhibition, most hits filed as inhibitors. actives 3.5% (n = 310,000). AID 1490, 2009; active means well fitted curve in the direction sought with a large enough effect; inconclusive means small, poorly fitted or top-dose-only effect, or another doubt; inactive means no such curve, though single readings can be large; an effect the other way counts as inactive or inconclusive;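 further: the enzyme is Sfp with the accession as filed and its product quenches rhodamine fluorescence; potency means the concentration at half of the fitted maximal effect; 0% = enzyme reaction without inhibitor and -100% = no enzyme wells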
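Buffer: 50 mM Hepes-Na pH 7.6, 10 mM MgCl2, 0.01% Nonidet P-40, 0.01% BSA. Enzyme 15 nM, pre-exposed to compound 15 min; substrates then added and fluorescence change tracked over 30 min.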
NPSR antagonist: qHTS Assay for Antagonists of the Neuropeptide S Receptor: cAMP Signal Transduction; Q6W5P4; actives 1% (n = 220,000); Potency, µM (titrated, usually from 38.3 µM), for the others: at the highest dose activity change, negative = inhibition, usual class: inhibitors; CHO-NPSR cells, cAMP TR-FRET, antagonist mode; AID 1461, 2008; active means well fitted curve in the direction sought with a large enough effect; inconclusive means small, poorly fitted or top-dose-only effect, or another doubt; inactive means no such curve, though single readings can be large; an effect the other way counts as inactive or inconclusive; further: potency means the concentration at half of the fitted maximal effect; nearly all actives have a fitted effect of over 50% in size
Target sequence (Q6W5P4 whole entry, looked up): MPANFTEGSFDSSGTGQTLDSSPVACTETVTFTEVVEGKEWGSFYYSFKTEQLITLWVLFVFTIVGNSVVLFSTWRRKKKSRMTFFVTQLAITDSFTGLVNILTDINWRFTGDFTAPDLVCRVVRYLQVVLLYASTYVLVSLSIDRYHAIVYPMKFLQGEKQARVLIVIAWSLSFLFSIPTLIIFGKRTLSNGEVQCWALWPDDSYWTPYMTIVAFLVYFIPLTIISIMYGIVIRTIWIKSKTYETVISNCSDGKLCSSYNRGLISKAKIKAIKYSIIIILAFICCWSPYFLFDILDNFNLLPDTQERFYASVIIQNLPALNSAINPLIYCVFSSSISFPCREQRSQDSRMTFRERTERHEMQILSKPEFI
KDM4E inh: qHTS Assay for Inhibitors of Human Jumonji Domain Containing 2E (JMJD2E) | Lysine-specific demethylase 4E (Homo sapiens), B2RXH2 | JMJD2E catalytic domain, FDH-coupled NADH fluorescence (FDH is formaldehyde dehydrogenase) | Potency, µM (top dose mostly 57.1 µM), for inactives: top-dose activity change, negative = inhibition, usual class: inhibitors | actives 1.6% (n = 230,000);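 further: potency means the concentration at half of the fitted maximal effect; 0% = wells with enzyme and -100% = buffer wells without enzyme; nearly all actives have a fitted effect of over 50% in size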
ALDH1A1 block: qHTS Assay for Inhibitors of Aldehyde Dehydrogenase 1 (ALDH1A1); actives 7.3% (n = 220,000); Aldehyde dehydrogenase 1A1 (Homo sapiens), P00352; Potency, µM (highest dose often 75.3 µM), inactives show at the top dose activity, negative = inhibition, actives largely listed as inhibitors; AID 1030, 2008; Purified ALDH1A1, NADH fluorescence, propionaldehyde substrate;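 further: potency means the concentration at half of the fitted maximal effect; plate controls were no enzyme wells and a reference inhibitor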
* = called active by the depositor; ? = inconclusive; nt = not tested or not shown; [ ] = dose if it differs, or a comment. Hits are enriched below; roughly 8.5% of the tested compounds scored in any of these assays. Unless noted, the call rests on the fitted dose curve; in most records, active means well fitted inhibition curve with a large enough effect (not every such curve was filed as active); inconclusive means small, poorly fitted or top-dose-only effect, or another doubt; inactive means no such curve, though single readings can be large or run the other way. Unless noted, on the % scale 0 is the no-effect control and ±100 the full control effect.

SMILES | Coupling enz | GoLoco inh red | Sfp PPTase inh | NPSR antagonist | KDM4E inh | ALDH1A1 block
CCOc1ccc2[nH]c(=O)c(C(c3nnnn3CC3CCCO3)N3CCc4ccccc4C3)cc2c1 (stereo unspecified) | -30.1* | 9.3% | 3.5% | -24.5%[46.1 µM] | ? | ?
COc1ccc(O[C@H]2C=C[C@@H](c3ccccc3)O[C@@H]2COC(=O)CC/C(C)=N/OC[C@@H](O)COCc2ccco2)cc1 | -1.9 | 3.4% | 9.5% | -3.3% | -23.2% | 10µM*
CC1CCN(c2oc(-c3ccc(F)cc3)nc2C#N)CC1 | -1.3 | nt | -11.5% | nt | nt | nt
Cc1cccc(CN2C(=O)/C(=C\c3ccc(C(=O)NCCCN4CCN(C)CC4)cc3)Oc3ccccc32)c1 | 4.8 | nt | 50.1µM* | nt | nt | nt
CC(=O)c1ccc(OCc2ccc(C(=O)c3ccccc3)cc2)cc1 | -2.0 | -6.7% | -27.0% | 7.8% | -22.4% | 11.2µM*
Cc1c(O)ccc2c(CC(=O)N[C@@H](Cc3c[nH]c4ccccc34)C(=O)O)cc(=O)oc12 | 0.7 | nt | 18.6% | nt | nt | nt
COc1ccc(C2=NN(c3ccccc3)C(=O)/C2=C\c2ccc(O)c(OC)c2)cc1 | 12.4 | 104.4% | 4.6% | 21.5% | ? | 20µM*
CCC(=O)NC1(C(F)(F)F)C(=O)Nc2c1c(=O)[nH]c(=O)n2CC(C)C (stereo unspecified) | 0.8 | -2.5% | 22.1% | -12.0% | -7.2% | nt
Cn1c(=O)[nH]c(=O)c2c1nc(Br)n2C/C=N/Nc1ccccc1 | -1.5 | -4.8% | 56.2µM* | 29.8% | -3.8% | ?
CN(CC(=O)N1CCOCC1)S(=O)(=O)c1ccc2ccccc2c1 | 2.4 | nt | 19.2% | nt | nt | nt
O=c1cc(N2CCCCC2)c(-c2ccccc2)nn1Cc1ccc(Cl)cc1Cl | -4.6 | 3.3% | ? | ? | -20.3% | ?
CCCC/S(CC1CC1(Cl)Cl)=N\S(=O)(=O)c1ccc(C)cc1 (stereo unspecified) | 0.8 | -11.6% | 3.4% | -13.6%[46.1 µM] | 8.1% | ?
Cc1sc(NC(=O)c2ccco2)c(C(=O)c2ccc(Cl)cc2)c1C | 6.8 | 32.5% | 39.8µM* | -22.2% | 2.8% | ?
O=C(CSc1ncccn1)NC(=O)NCc1ccco1 | 0.8 | 7.8% | -7.9% | 8.4% | 2.3% | -5.2%
CCn1c(C)cc(/C=C2/NC(=O)N(CC(=O)Nc3cccc(C)c3)C2=O)c1C | 0.0 | -0.5% | 6.4% | 9.5% | 22.4µM* | 4.4%
Cc1cc(SCC(=O)NC(=O)NCc2ccco2)nc2ccccc12 | -1.3 | 16.4% | 25.1µM* | -15.4%[46.1 µM] | 1.3% | ?
Cc1cccc(C)c1NC(=S)/C(=C(\[O-])c1cccs1)[n+]1ccccc1 | -10.3 | 1.6% | ? | 18.2% | 4.9% | -3.1%
CCCCCCCCCCCCCCOc1ccc(C(=O)O)o1 | 8.7 | nt | 1.9% | nt | nt | nt
O=C(O)CCCC[C@H]1SC[C@H]2NC(=O)N[C@@H]21 | 3.6 | 5.9%[21.6 µM] | 14.6% | nt | -0.7%[25.5 µM] | -6.9%[20.9 µM]
Cc1[nH]c2ccccc2c1NC(=O)CN1CCN(C(=O)c2ccco2)CC1 | -16.2 | -16.2% | 44.7µM* | -7.9% | -0.6% | 6.31µM*
O=S(=O)(Nc1cccc(Cl)c1)c1ccc2oc(=S)[nH]c2c1 | 12.1 | 1.9% | 10.7% | -7.9% | -9.2% | 1µM*
Cc1ccc(CNC(=O)CS(=O)(=O)c2cn(CC(=O)N3CCOCC3)c3ccccc23)cc1 | nt | nt | 39.8µM* | nt | nt | nt
O=C(O)c1cc(-c2ccc(/C=c3\sc4nc5ccc(Br)cc5n4c3=O)o2)ccc1Cl | 3.2 | nt | 56.2µM* | nt | nt | nt
CCOc1cc(/C=C2\SC(N)=NC2=O)ccc1O | -1.4 | nt | ? | nt | nt | nt
COc1ccc(C(=O)NC(=S)NCc2ccccc2)cc1OC | 1.1 | 11.8% | -14.0% | -39.3% | -29.1% | ?
SMILES | Coupling enz | GoLoco inh red | Sfp PPTase inh | NPSR antagonist | KDM4E inh | ALDH1A1 block
CNC(=S)N/N=C(\C)c1ccc2c(c1)OCCO2 | 0.8 | 9.5% | 50.1µM* | -41.6% | -20.2% | 2.82µM*
CCOc1ccc(C(=O)OCC(=O)N2CC(C)OC(C)C2)cc1OCC (stereo unspecified) | 2.4 | nt | 3.1% | nt | nt | nt
COc1ccc(-n2c(C)c(C(C)=O)c(C(C)=O)c2C)cc1 | 1.1 | 4.4% | 15.5% | -12.9%[46.1 µM] | -5.2% | 7.5%
COc1ccc(CCNC2CC(=O)N(CCc3ccc(OC)c(OC)c3)C2=O)cc1 (stereo unspecified) | -3.1 | -1.6% | -9.1% | -9.7%[46.1 µM] | 0.5% | 17.8µM*
COc1cc2c(cc1OC)CN(C(=O)C1CCN(S(=O)(=O)c3ccccc3F)CC1)CC2 | 0.3 | nt | 4.4% | nt | nt | nt
COC(=O)c1ccc(/C=C/c2ccc3cccc(OC(C)=O)c3n2)cc1 | -20.2 | -6.5% | 17.8µM* | -2.6% | 1.7% | ?
COCCn1c(Br)nc2c1c(=O)n(C)c(=O)n2C | 0.9 | -1.4% | 10.1% | -13.2% | 5.6% | ?
CCOc1ccccc1C(=O)Nc1nnc(C(C)C)s1 | 1.3 | 2.7% | -10.9% | -1.1%[46.1 µM] | -20.3% | 1.26µM*
CC(C)(C)C1CCc2c(sc(N)c2C(N)=O)C1 (stereo unspecified) | -18.7 | 75.6% | 50.1µM* | -1.0%[46.1 µM] | ? | ?
COc1ccc(CNC(=O)C23CN(Cc4ccccc4)CC2C(c2ccc([N+](=O)[O-])cc2)=NO3)cc1 (stereo unspecified) | -0.1 | 11.6% | ? | -22.9%[46.1 µM] | 3.6% | ?
Cc1cccc(OCCCC(=O)N2CCCCCC2)c1C | -1.9 | nt | 3.0% | nt | nt | nt
N=c1n(-c2ccccc2)c(O)cc(=O)n1-c1ccccc1 | -2.6 | 3.3% | 4.6% | -11.1%[46.1 µM] | 9.5% | 3.9%
Cc1ccc(S(=O)(=O)/N=C2/C=C(Sc3ncn[nH]3)C(=O)c3ccccc32)cc1 | -54.9* | -31.4% | 3.16µM* | 10µM* | 3.98µM* | 12.6µM*
O=C(CCN1C(=O)/C(=C/c2ccco2)SC1=S)Nc1ccc(C(=O)O)c(O)c1 | 4.3 | nt | 56.2µM* | nt | nt | nt
Cc1ccc(-c2nn3c(C)nnc3s2)cc1NC(=O)c1ccc(-c2ccc(Cl)cc2Cl)o1 | 0.3 | 189.6% | 12.6µM* | -23.3%[46.1 µM] | ? | ?
COc1ccc(-n2c(SCCC#N)nnc2-c2cc(Cl)ccc2OC)cc1Cl | 2.7 | 8.1% | 1.8% | -13.4%[46.1 µM] | -21.5% | 0.8%
Cc1ccc(-n2sc3ccccc3c2=O)cc1S(=O)(=O)N1CCCCC1 | 2.6 | 28.2µM* | 1.58µM* | -26.7%[46.1 µM] | 11.2µM* | 2.24µM*
COC(=O)c1cc(OC)c(OC)cc1NC(=O)Cc1cccs1 | 0.6 | 10.8% | ? | 29.3% | 5.0% | 3.16µM*
